# A selection: hits, their analogues and other compounds. The true share with any hit is near 5.2%.
# TrxR1 substrate – qHTS Assay for Substrates of Mammalian Selenoprotein Thioredoxin Reductase 1 (TrxR1): qHTS | purified TrxR1 substrate turnover, NADPH consumption readout | Potency, µM (highest dose often 114 µM), without a hit: at the top dose activity change, negative = substrate turnover | hit rate 0.01% among 390,000; also: nearly all actives have a fitted effect of over 50% in size
# Target sequence (O89049 whole entry, looked up): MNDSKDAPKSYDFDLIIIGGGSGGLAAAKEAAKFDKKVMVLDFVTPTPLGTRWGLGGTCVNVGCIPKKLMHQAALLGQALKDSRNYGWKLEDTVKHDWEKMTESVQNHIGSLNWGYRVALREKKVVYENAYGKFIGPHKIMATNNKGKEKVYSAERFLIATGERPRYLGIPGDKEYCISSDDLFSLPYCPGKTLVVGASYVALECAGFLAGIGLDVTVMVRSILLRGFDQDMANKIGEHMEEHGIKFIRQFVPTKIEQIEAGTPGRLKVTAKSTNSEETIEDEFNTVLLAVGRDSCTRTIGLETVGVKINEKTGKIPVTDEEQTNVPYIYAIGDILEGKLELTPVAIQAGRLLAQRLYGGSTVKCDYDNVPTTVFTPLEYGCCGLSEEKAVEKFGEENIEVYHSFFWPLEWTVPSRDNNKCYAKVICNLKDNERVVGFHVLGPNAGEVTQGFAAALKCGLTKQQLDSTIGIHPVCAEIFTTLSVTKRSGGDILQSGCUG
#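 Rat TrxR1, dispensed at 90 nM, was prereduced with 400 uM NADPH (final) for 5 min at ~22 deg C, then incubated with compound 15 min before 400 uM selenite. A first-read NADPH fluorescence drop versus no-compound background flagged substrates.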
# Sfp inh – qHTS Assay for Inhibitors of Bacillus subtilis Sfp phosphopantetheinyl transferase (PPTase). hit rate 3.5% among 310,000. Biochemical Sfp PPTase activity, qHTS. AID 1490, 2009. Potency, µM, inactives show largest response in the series, negative = inhibition, hits mostly inhibitors. 4'-phosphopantetheinyl transferase ffp (Bacillus subtilis), Q9F4F7;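 also: the enzyme is Sfp with the accession as filed and its product quenches rhodamine fluorescence; 0% = enzyme reaction without inhibitor and -100% = no enzyme wells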
#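 Step 1, compound plus 15 nM Sfp-PPTase, 15 min, room temperature. Step 2, add rhodamine-CoA (5 uM) and BHQ-2-YbbR (12.5 uM). Step 3, read 525/598 nm fluorescence at 0 and 30 min.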
# PLK1 PBD block – qHTS for Inhibitors of PLK1-PDB (polo-like kinase 1 - polo-box domain): Primary Screen. Serine/threonine-protein kinase PLK1 (Homo sapiens), P53350. Plk1 PBD binding of FITC phosphopeptide, fluorescence polarization. Potency, µM, inactives show max response, negative = inhibition, actives largely listed as inhibitors. hit rate 2.8% among 360,000; also: series mostly up to about 57 µM; nearly all actives have a fitted effect of over 65% in size
# mIDH1 inhibitor – qHTS for Inhibitors of mutant isocitrate dehydrogenase 1 (IDH1): qHTS; Potency, µM (top dose mostly 76.6 µM), inactives show top-dose activity change, negative = inhibition, usual class: inhibitors; AID 602179, 2012; IDH1-R132H enzyme, NADPH consumption, diaphorase/resazurin fluorescence; hit rate 0.093% among 390,000; Isocitrate dehydrogenase [NADP] cytoplasmic (Homo sapiens), O75874; also: nearly all actives have a fitted effect of over 65% in size
#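 IDH1-R132H (0.5 ug/mL dispensed) in pH 7.5 Tris buffer was preincubated 30 min with compound, then given a substrate mix of 0.016 mM NADPH and 2 mM alpha-KG for 80 min at room temperature; remaining NADPH was read by diaphorase/resazurin fluorescence.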
# rTrxR1 inhibitor – qHTS Assay for Inhibitors of Mammalian Selenoprotein Thioredoxin Reductase 1 (TrxR1): qHTS; recombinant rTrxR1, NADPH fluorescence consumption, selenite substrate; Thioredoxin reductase 1, cytoplasmic (Rattus norvegicus), O89049; hit rate 1% among 390,000; Potency, µM (titrated, usually from 114 µM), inactives show top-dose activity change, negative = inhibition, actives largely listed as inhibitors; also: nearly all actives have a fitted effect of over 65% in size
#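 Rat TrxR1 (90 nM in the dispensed reagent) was pre-reduced with 400 uM NADPH for 5 min at room temperature, then incubated with compound for 15 min. After 400 uM selenite was added, NADPH fluorescence (Ex 340/Em 450 nm) was followed for 8 min.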
# VDR inhibitor – Inhibitors of the vitamin D receptor (VDR): qHTS; Vitamin D3 receptor (Homo sapiens), P11473; VDR-SRC2-3 peptide fluorescence polarization, 2 h; Potency, µM, inactives show max response, negative = inhibition, hits mostly inhibitors; hit rate 0.93% among 400,000; AID 504847, 2011
#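 Reagent solutions, kept cold and dark, are dispensed first; compounds are then pinned in at 23 nl, plates briefly spun, and incubated 2 h at ambient temperature. Inhibition of VDR–SRC2-3 peptide binding is read by fluorescence polarization.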
# An asterisk follows results filed as active; ? = inconclusive; . = no result shown; [ ] = remark or other dose. Calls follow the shape of the dose curve; as a rule, active = well fitted curve in the direction sought with a large enough effect; inconclusive = small, poorly fitted or top-dose-only effect, or another doubt; inactive = no such curve, though single readings can be large; an effect the other way counts as inactive or inconclusive. Unless noted, % is scaled to controls: 0 for no effect and ±100 for the full control effect; potency is read from the fitted curve at half-maximal effect.
SMILES,TrxR1 substrate,Sfp inh,PLK1 PBD block,mIDH1 inhibitor,rTrxR1 inhibitor,VDR inhibitor
CCCc1c(C(=O)OCC)sc(N)c1C#N,8%[57.1 µM],63µM*,19µM*,-1%,25%[57.1 µM],-11%
O=C(COC(=O)c1ccc([N+](=O)[O-])o1)NC1CCS(=O)(=O)C1 (stereo not drawn),-7%,-1%,-11%,4%,3.5µM*,-8%
O=C(N/C(=C\c1ccco1)C(=O)N1CCOCC1)c1ccco1,3%[57.1 µM],28µM*,-11%,14%,5%[57.1 µM],11%
O=C1c2ccccc2C(=O)N1C1C=CC=CC=C1,.,.,30µM*,-8%,.,.
CCOc1ccc(-n2cc(-c3ccccc3)c3c(N4CCN(c5ccccc5OC)CC4)ncnc32)cc1,-9%[57.1 µM],.,.,-19%,-3%[57.1 µM],15%
CC1CCC(NC(=O)CNC(=O)Cc2cccc3ccccc23)CC1 (stereo not drawn),12%[57.1 µM],-8%,24µM*,8%,13%,?
COc1ccc(C(=O)NC(=S)Nc2ccc3c(c2)Cc2ccccc2-3)cc1,14%[57.1 µM],45µM*,-16%,2%,22%[57.1 µM],-8%
N#CC1=C2SCN(C3CCCCC3)CN2C(=O)CC1c1ccc(Cl)cc1 (stereo not drawn),-4%,.,.,8%,-14%,22µM*
CC1=C(C(=O)N(C(C)C)C(C)C)CC(CC(=O)NC2CC2)C(=O)N1Cc1ccc(F)cc1 (stereo not drawn),.,.,0%,.,.,.
CCn1c(SCC(=O)NCc2ccco2)nnc1-c1cccs1,3%,14µM*,-8%,7%,14µM*,1%
CCOc1cc(N2CCOCC2)c(OCC)cc1NC(=O)CSc1ccccc1C(=O)O,0%,.,-5%,-2%,12%,16%
CCc1ccc(Oc2c(C(F)(F)F)oc3c(CN4CCC(C)CC4)c(O)ccc3c2=O)cc1,-3%,.,.,-7%,22%,-6%
O=C(Nc1ccc(Cl)cc1C(=O)O)c1ccc2c(c1)C(=O)N(Cc1ccco1)C2=O,-2%,-23%,27µM*,-1%,?,?
CC1=C([N+](=O)[O-])C(c2ccc3c(c2)OCO3)N(C)C(=O)N1C (stereo not drawn),-4%,6%,8.4µM*,-3%,-5%,?
CS(=O)(=O)N1CCN(c2ccc(Cl)cc2[N+](=O)[O-])CC1,1%,7%,-1%,0%,6%,-8%
CCOc1ccc(-c2[nH]nc3c2C(c2ccc(O)cc2)C(C#N)=C(N)O3)cc1 (stereo not drawn),7%,6%,-4%,0%,-12%,-5%
Cc1ccc(NC(=O)CN2C(=O)N/C(=C/c3cccn3-c3ccc(C(=O)O)cc3)C2=O)cc1,-12%,50µM*,11µM*,-15%,?,-9%
COc1cc(C(=S)N2CCCC2)ccc1OS(=O)(=O)c1ccc(NC(C)=O)cc1,-5%,1%,-17%,-15%,-4%,1%
O=C1C[C@H]2C=CCc3cccc(c32)CN1Cc1cccc(F)c1,0%,.,.,.,-19%,.
O=C(O)c1cccc(NC(=O)c2ccccc2)c1,-5%,.,-14%,-4%,-1%,25%
